Records with an inconclusive call do not appear. Where a call stands in place of a potency, no number is given. Active and inactive are the calls of the source. Unless noted, the call rests on the fitted dose curve; in most records, active means well fitted curve in the direction sought with a large enough effect; inconclusive means small, poorly fitted or top-dose-only effect, or another doubt; inactive means no such curve, though single readings can be large; an effect the other way counts as inactive or inconclusive.
biological target: ATP-dependent 6-phosphofructokinase (Trypanosoma brucei brucei) (UniProt O15648); assay: qHTS Assay to Find Inhibitors of T. brucei phosphofructokinase: hit validation (AID 492961);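 further: luminescence reports ADP formed as PFK phosphorylates fructose-6-phosphate with ATP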; settings: T. brucei PFK, ADP-Glo luminescence; series mostly up to 51.4 µM
Sequence (O15648 whole entry, looked up): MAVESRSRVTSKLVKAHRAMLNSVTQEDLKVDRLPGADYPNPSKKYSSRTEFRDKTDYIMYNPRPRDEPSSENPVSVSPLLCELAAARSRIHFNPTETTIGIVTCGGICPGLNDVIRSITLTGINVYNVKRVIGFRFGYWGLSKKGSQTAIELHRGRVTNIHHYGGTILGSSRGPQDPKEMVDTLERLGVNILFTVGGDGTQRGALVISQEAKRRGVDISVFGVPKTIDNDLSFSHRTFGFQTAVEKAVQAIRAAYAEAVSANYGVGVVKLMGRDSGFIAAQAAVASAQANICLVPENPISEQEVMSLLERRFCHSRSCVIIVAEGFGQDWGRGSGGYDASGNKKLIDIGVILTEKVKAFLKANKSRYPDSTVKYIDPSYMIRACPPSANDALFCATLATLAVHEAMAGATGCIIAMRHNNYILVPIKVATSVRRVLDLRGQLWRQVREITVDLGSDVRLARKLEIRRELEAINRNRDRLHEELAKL
Method in brief: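 Percent activity derived from corrected luminescence, normalized between 0x and 1x enzyme controls, then fitted to concentration-response curves. Conditions: 1.25 nM PFK, 0.1 mM ATP, 0.5 mM F6P, 45 min RT.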

Compound	Potency
CC(C)NCC(O)c1ccc(NS(C)(=O)=O)cc1 (configuration not stated)	inactive
NCCCC(O)(P(=O)(O)O)P(=O)(O)O	inactive
C[C@]12C=CC(=O)C=C1CC[C@@H]1[C@@H]2C(=O)C[C@@]2(C)[C@H]1CC[C@]2(O)C(=O)CO	inactive
CC(C)(C#N)c1cc(Cn2cncn2)cc(C(C)(C)C#N)c1	inactive
CCOC(=O)c1ccc(C#Cc2ccc3c(c2)C(C)(C)CCS3)nc1	inactive
COc1cccc(N(C)C(=S)Oc2ccc3c(c2)CCCC3)n1	inactive
Cn1nnc2c(C(N)=O)ncn2c1=O	inactive
N[C@@H](C(=O)N[C@@H]1C(=O)N2C(C(=O)O)=C(Cl)CS[C@H]12)c1ccccc1	inactive
CC(C)Cn1cnc2c(N)nc3ccccc3c21	inactive
NC(N)=NC(N)=NCCc1ccccc1	inactive
CCC(C)(C)c1ccc(CC(C)CN2C[C@@H](C)O[C@@H](C)C2)cc1 (some centres not stated)	inactive

test system: not listed separately; assay: Validation screen for small molecules that induce genotoxicity in human embryonic kidney (HEK293T) cells expressing luciferase-tagged ELG1 (AID 493106); settings: luminescence; series mostly up to 46.1 µM
Method in brief: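 Luminescence from an ELG1-luciferase fusion serves as the read-out, rising when genetic stress elevates ELG1 protein. HEK293T reporter cells (2,000 per well) received 23 nL compound, incubated 16 hr at 37 °C, then ONE-Glo for 30 min at room temperature.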

Compound	outcome
CCN1CCCC1CNC(=O)c1cc(S(N)(=O)=O)ccc1OC (configuration not stated)	inactive
CCN(CC)CCn1c(=O)c(Cc2ccc(OC)cc2)nc2ccccc21	inactive
COc1cc2ncnc(Nc3cccc(Cl)c3)c2cc1OC	inactive
CC(C)NCC(O)c1ccc(NS(C)(=O)=O)cc1 (configuration not stated)	inactive
N[C@@H](Cc1ccc(O)c(O)c1)C(=O)O	inactive
CC1=C(C(=O)O)N2C(=O)[C@@H](NC(=O)C(N)c3ccccc3)[C@H]2SC1 (some centres not stated)	inactive
NC(=O)c1ccc2[nH]ccc2c1	inactive
CCCCS(=N)(=O)CCC(N)C(=O)O (configuration not stated)	inactive
NC(=O)c1cccc(N)c1	inactive
CCN(CC)CC#CCOC(=O)C(O)(c1ccccc1)C1CCCCC1 (configuration not stated)	inactive
COc1cc2nc(N3CCCN(C)CC3)nc(NC3CCN(Cc4ccccc4)CC3)c2cc1OC	inactive
O=C(O)C1CCCN(CCC=C(c2ccccc2)c2ccccc2)C1 (configuration not stated)	inactive
CC1CC2C3CCC4=CC(=O)C=C[C@]4(C)[C@@]3(F)[C@@H](O)C[C@]2(C)[C@@]1(O)C(=O)CO (some centres not stated)	inactive
Cc1ccc(S(=O)(=O)N[C@@H](Cc2ccccc2)C(=O)CCl)cc1	inactive

biological target: ATPase family AAA domain-containing protein 5 (Homo sapiens) (UniProt Q96QE3); assay: Validation screen for small molecules that inhibit ELG1-dependent DNA repair in human embryonic kidney (HEK293T) cells expressing luciferase-tagged ELG1 (AID 493107); settings: HEK293T ELG1-luciferase level, luminescence, 5-fluorouridine co-treatment, 16 h; series mostly up to 46.1 µM; further: nearly all actives have a fitted effect of over 70% in size; further: potency means the concentration at half of the fitted maximal effect
Sequence (Q96QE3 whole entry, looked up, the tested form may be a part): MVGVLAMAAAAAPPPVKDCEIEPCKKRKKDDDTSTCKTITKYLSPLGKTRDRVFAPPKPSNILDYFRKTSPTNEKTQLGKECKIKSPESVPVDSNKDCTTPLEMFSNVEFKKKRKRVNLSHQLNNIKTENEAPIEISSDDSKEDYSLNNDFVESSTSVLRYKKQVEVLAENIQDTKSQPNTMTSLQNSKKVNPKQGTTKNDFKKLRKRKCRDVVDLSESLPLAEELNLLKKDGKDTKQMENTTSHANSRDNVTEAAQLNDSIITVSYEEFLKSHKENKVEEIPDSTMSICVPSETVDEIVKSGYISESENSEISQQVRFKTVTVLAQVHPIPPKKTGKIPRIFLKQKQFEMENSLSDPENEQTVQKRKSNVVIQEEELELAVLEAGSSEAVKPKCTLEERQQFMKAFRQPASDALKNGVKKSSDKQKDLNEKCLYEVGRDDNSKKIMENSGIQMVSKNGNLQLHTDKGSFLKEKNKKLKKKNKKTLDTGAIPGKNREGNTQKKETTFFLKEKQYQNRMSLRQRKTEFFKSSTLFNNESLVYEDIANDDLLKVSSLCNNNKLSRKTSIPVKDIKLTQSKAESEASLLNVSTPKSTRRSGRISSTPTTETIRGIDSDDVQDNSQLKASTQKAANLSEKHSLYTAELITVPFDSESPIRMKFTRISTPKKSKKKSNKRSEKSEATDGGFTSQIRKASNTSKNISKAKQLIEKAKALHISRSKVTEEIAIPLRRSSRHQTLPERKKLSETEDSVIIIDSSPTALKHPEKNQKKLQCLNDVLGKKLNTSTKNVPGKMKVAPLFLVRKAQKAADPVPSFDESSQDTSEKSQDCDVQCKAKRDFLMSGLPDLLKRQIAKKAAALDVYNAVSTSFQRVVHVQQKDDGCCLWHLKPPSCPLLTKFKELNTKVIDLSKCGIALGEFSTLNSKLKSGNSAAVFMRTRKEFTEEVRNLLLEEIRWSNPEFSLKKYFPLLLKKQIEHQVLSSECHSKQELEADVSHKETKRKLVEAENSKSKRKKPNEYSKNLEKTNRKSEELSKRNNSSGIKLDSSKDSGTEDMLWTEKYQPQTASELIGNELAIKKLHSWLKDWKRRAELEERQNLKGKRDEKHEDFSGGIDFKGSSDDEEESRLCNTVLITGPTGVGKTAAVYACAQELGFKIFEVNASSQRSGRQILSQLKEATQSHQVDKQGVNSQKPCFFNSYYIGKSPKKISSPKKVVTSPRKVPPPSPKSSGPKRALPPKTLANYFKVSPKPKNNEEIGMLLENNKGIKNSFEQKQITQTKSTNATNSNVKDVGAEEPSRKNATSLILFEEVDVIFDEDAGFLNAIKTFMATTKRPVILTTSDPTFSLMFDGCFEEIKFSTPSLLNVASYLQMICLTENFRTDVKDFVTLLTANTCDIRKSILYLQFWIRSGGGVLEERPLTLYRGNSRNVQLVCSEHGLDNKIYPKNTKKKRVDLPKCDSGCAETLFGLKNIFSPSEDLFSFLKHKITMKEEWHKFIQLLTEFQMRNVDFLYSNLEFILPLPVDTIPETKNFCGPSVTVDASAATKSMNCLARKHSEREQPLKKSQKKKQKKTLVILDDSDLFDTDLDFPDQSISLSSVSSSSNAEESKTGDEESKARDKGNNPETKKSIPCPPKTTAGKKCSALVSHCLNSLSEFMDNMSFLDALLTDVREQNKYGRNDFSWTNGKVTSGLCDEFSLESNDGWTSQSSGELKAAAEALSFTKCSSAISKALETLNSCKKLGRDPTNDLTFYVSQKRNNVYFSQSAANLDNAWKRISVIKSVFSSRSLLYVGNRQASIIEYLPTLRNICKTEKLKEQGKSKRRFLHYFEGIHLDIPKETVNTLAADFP
Method in brief: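 Luminescence from ONE-Glo, developed 30 min at room temperature, served as read-out of ELG1-luciferase levels. Beforehand, reporter HEK293T cells received 5-fluorouridine plus test compound for 16 hr at 37 °C.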

Compound	Potency
CCN(CC)CCn1c(=O)c(Cc2ccc(OC)cc2)nc2ccccc21	inactive
CC(C)NCC(O)c1ccc(NS(C)(=O)=O)cc1 (configuration not stated)	inactive
Nc1nc(N)c2nc(CNc3ccc(C(=O)NC(CCC(=O)O)C(=O)O)cc3)cnc2n1 (configuration not stated)	inactive
N[C@@H](Cc1ccc(O)c(O)c1)C(=O)O	inactive
CC1=C(C(=O)O)N2C(=O)[C@@H](NC(=O)C(N)c3ccccc3)[C@H]2SC1 (some centres not stated)	inactive
OCc1ccc(-c2nn(Cc3ccccc3)c3ccccc23)o1	inactive
CCCCS(=N)(=O)CCC(N)C(=O)O (configuration not stated)	inactive
NC(=O)c1cccc(N)c1	inactive
CCN(CC)CC#CCOC(=O)C(O)(c1ccccc1)C1CCCCC1 (configuration not stated)	inactive
COc1cc2nc(N3CCCN(C)CC3)nc(NC3CCN(Cc4ccccc4)CC3)c2cc1OC	25.9 µM (active)
O=C(O)C1CCCN(CCC=C(c2ccccc2)c2ccccc2)C1 (configuration not stated)	inactive
CC1CC2C3CCC4=CC(=O)C=C[C@]4(C)[C@@]3(F)[C@@H](O)C[C@]2(C)[C@@]1(O)C(=O)CO (some centres not stated)	inactive
Cc1ccc(S(=O)(=O)N[C@@H](Cc2ccccc2)C(=O)CCl)cc1	14.6 µM (active)

biological target: Thyrotropin-releasing hormone receptor (Homo sapiens) (UniProt P34981); assay: qHTS for Small Molecule Agonists and Allosteric Enhancers of Human TRH Receptor: Validation Screen for Agonists (AID 493127;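 active means calcium activation more than 3 SD above the typical response in the agonist read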;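 further: intracellular calcium rise by fluo-8 fluorescence before TRH EC20 addition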); settings: TRH receptor agonist cell assay; at 2 µM; active compounds read high
Sequence (P34981 whole entry, looked up): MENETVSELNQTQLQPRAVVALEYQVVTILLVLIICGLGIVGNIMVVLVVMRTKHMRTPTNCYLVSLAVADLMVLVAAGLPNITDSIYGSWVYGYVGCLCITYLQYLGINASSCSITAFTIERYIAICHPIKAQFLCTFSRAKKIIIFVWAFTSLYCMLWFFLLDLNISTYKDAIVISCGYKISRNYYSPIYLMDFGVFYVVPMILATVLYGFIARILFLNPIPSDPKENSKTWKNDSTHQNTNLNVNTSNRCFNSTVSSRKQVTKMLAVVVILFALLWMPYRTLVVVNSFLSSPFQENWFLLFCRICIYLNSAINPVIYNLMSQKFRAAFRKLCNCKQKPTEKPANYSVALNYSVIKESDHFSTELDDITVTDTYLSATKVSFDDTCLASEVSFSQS
Method in brief: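 Cells 2000/well, 10% FCS, 18 h 33.5C/5% CO2 → fluo-8 Ca dye, RT 30 min–1.5 h → FDSS baseline 10 × 1 s → compound added → 230 cycles (1 s/cycle) agonist mode. TRH controls.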

Compound	activation
CCN1CCCC1CNC(=O)c1cc(S(N)(=O)=O)ccc1OC (configuration not stated)	0.25% (inactive)
COc1cc2ncnc(Nc3cccc(Cl)c3)c2cc1OC	-6.5% (inactive)
CC(C)NCC(O)c1ccc(NS(C)(=O)=O)cc1 (configuration not stated)	0.875% (inactive)
Nc1nc(N)c2nc(CNc3ccc(C(=O)NC(CCC(=O)O)C(=O)O)cc3)cnc2n1 (configuration not stated)	1% (inactive)
CC1=C(C(=O)O)N2C(=O)[C@@H](NC(=O)C(N)c3ccccc3)[C@H]2SC1 (some centres not stated)	0% (inactive)
OCc1ccc(-c2nn(Cc3ccccc3)c3ccccc23)o1	0.188% (inactive)
CCCCS(=N)(=O)CCC(N)C(=O)O (configuration not stated)	-2.38% (inactive)
NC(=O)c1cccc(N)c1	1.12% (inactive)
CCN(CC)CC#CCOC(=O)C(O)(c1ccccc1)C1CCCCC1 (configuration not stated)	-7.56% (inactive)
O=C(O)C1CCCN(CCC=C(c2ccccc2)c2ccccc2)C1 (configuration not stated)	0.875% (inactive)
Cc1ccc(S(=O)(=O)N[C@@H](Cc2ccccc2)C(=O)CCl)cc1	2.5% (inactive)
CC(C)(C)NC(=O)[C@H]1CC[C@H]2[C@@H]3CC[C@H]4NC(=O)C=C[C@]4(C)[C@H]3CC[C@]12C	0.688% (inactive)

test system: not listed separately; assay: qHTS for Inhibitors of Cell Surface uPA Generation: Validation Assay (AID 493164); settings: mouse cells, plasminogen activation; series mostly up to 38.3 µM
Method in brief: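 RAW 264.7 cells (4000/well) were plated overnight, then exposed for 18 h at 37 C, 5% CO2 to compounds in a 7-point 1:5 titration (2.45 nM–38.3 uM final). Intracellular ATP was read by ATP-Lite luminescence.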

Compound	outcome
CCN1CCCC1CNC(=O)c1cc(S(N)(=O)=O)ccc1OC (configuration not stated)	inactive
CCN(CC)CCn1c(=O)c(Cc2ccc(OC)cc2)nc2ccccc21	inactive
COc1cc2ncnc(Nc3cccc(Cl)c3)c2cc1OC	inactive
CC(C)NCC(O)c1ccc(NS(C)(=O)=O)cc1 (configuration not stated)	inactive
Nc1nc(N)c2nc(CNc3ccc(C(=O)NC(CCC(=O)O)C(=O)O)cc3)cnc2n1 (configuration not stated)	inactive
N[C@@H](Cc1ccc(O)c(O)c1)C(=O)O	inactive
CC1=C(C(=O)O)N2C(=O)[C@@H](NC(=O)C(N)c3ccccc3)[C@H]2SC1 (some centres not stated)	inactive
NC(=O)c1ccc2[nH]ccc2c1	inactive
OCc1ccc(-c2nn(Cc3ccccc3)c3ccccc23)o1	inactive
CCCCS(=N)(=O)CCC(N)C(=O)O (configuration not stated)	inactive
CC(=O)[C@H]1CC[C@H]2[C@@H]3CCC4=CC(=O)CC[C@]4(C)[C@H]3CC[C@]12C	inactive
NC(=O)c1cccc(N)c1	inactive
CCN(CC)CC#CCOC(=O)C(O)(c1ccccc1)C1CCCCC1 (configuration not stated)	inactive
COc1cc2nc(N3CCCN(C)CC3)nc(NC3CCN(Cc4ccccc4)CC3)c2cc1OC	inactive
O=C(O)C1CCCN(CCC=C(c2ccccc2)c2ccccc2)C1 (configuration not stated)	inactive
CC1CC2C3CCC4=CC(=O)C=C[C@]4(C)[C@@]3(F)[C@@H](O)C[C@]2(C)[C@@]1(O)C(=O)CO (some centres not stated)	inactive
Cc1ccc(S(=O)(=O)N[C@@H](Cc2ccccc2)C(=O)CCl)cc1	inactive

— PubChem BioAssay (NCATS)
